Assay outcomes: PubChem BioAssay, National Center for Advancing Translational Sciences (NCATS)
VP16 counter = Gal4-VP16 reporter inhibition counter-screen; Drosophila S2 Gal4-VP16 UAS-luciferase, luminescence, 20 h; Potency, µM (titrated, usually from 53.6 µM), for the others: at the top dose activity, negative = inhibition, hits mostly inhibitors; hit rate 3.5% among 310,000; AID 2546;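 further: Gal4-VP16 expression switched on by copper sulfate through the metallothionein promoter; potency means the concentration at half of the fitted maximal effect; on the % scale 0 is the no-effect control and ±100 the full control effect; nearly all actives have a fitted effect of over 50% in size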
RORg inh = inhibitors of mouse ROR gamma transcriptional activity; P51450; Drosophila S2 Gal4-RORgamma UAS-luciferase reporter, 20 h; Potency, µM (titrated, usually from 53.6 µM), for inactives: top-dose activity change, negative = inhibition, actives largely listed as inhibitors; hit rate 5.4% among 310,000; further: potency means the concentration at half of the fitted maximal effect; on the % scale 0 is the no-effect control and ±100 the full control effect; nearly all actives have a fitted effect of over 60% in size
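Read-out: Photinus luciferase luminescence; inhibitors lower reporter signal. Insect Schneider cells with Gal4-ROR gamma fusion under metallothionein promoter, UAS reporter; 700 uM final copper sulfate induction, 20 hr, ambient temperature.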
Six1-Eya2 blk = blocks human Six1 binding to Eya2; AlphaScreen GST-Six1/His-Eya2 binding, biochemical; hits give low values; activity change, % (concentration not given with the values); hit rate 0.56% among 360,000; AID 651725; in the data active means activity change below about -65%; inconclusive means mostly about -30% to -63%; further: on the % scale 0 is the no-effect control and ±100 the full control effect
Target sequence (O00167 whole entry, looked up): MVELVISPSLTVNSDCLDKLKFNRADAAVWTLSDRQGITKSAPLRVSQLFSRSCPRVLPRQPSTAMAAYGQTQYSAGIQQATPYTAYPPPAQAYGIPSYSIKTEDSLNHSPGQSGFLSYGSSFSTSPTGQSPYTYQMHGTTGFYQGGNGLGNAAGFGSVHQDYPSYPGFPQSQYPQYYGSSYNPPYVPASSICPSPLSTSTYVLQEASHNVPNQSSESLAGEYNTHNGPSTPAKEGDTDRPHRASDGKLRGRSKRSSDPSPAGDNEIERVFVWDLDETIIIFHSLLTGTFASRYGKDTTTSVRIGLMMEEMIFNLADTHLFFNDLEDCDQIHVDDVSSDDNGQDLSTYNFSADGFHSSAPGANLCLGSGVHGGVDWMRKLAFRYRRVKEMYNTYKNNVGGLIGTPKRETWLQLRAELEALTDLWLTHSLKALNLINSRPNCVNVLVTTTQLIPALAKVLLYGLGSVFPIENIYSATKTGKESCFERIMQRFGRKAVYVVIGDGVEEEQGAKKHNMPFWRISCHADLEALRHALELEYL
Target sequence (Q15475 whole entry, looked up): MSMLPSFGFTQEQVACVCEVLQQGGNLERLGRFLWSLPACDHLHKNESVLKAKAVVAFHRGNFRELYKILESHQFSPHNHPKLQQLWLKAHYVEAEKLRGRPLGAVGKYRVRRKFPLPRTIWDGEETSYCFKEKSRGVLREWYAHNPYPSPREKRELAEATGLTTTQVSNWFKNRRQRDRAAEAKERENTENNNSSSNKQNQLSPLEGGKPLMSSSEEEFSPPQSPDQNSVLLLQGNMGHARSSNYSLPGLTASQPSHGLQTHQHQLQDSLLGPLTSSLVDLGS
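Homogeneous AlphaScreen proximity assay pairing GST-Six1 with His-tagged Eya2 (added as 5X mix: 250 nM and 500 nM) in 50 mM Tris pH 8.0, 300 mM NaCl, 1 mM TCEP. Glutathione donor and nickel acceptor beads; 1 h, 37 °C, dark.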
p53 reactivation = re-activators of mutant p53; H1299 p53-A138V BP100-luciferase reporter, luminescence, 24 h; AID 504706; Potency, µM (series often up to 92.2 µM), for the others: at the highest dose activity change, positive = activation, usual class: activators; hit rate 0.063% among 320,000; further: potency means the concentration at half of the fitted maximal effect; % of control where 0% means no effect; nearly all actives have a fitted effect of over 45% in size
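H1299 (p53-null), stable ts p53-A138V + BP100-Luc; 1000 cells/well, Opti-MEM/10% FBS; cpd 4 pt, 1:5; 24 h, 37 deg C, 5% CO2; detection reagent 10 min RT; luminescence.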
CtBP-E1A inh = inhibitors of CtBP/E1A interaction; hit rate 0.49% among 340,000; activity change, % (concentration not given with the values); AID 651724; AlphaScreen GST-E1A/His-CtBP binding, 1536-well; hits give low values; in the data active means activity change below about -65%; inconclusive means mostly about -30% to -63%; further: on the % scale 0 is the no-effect control and ±100 the full control effect
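In 5 uL wells, 23 nL compound meets equimolar GST-E1A and His-CtBP (5X stock 125 nM each) for 2 h, 37 °C. Beads (5X, 50 ug/mL) then 1 h, 37 °C, dark.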
Active calls of the source: *; ? = inconclusive; . = no result given; [ ] = another dose, or the depositor's remark. A selection: hits, their analogues and other compounds. The true share with any hit is near 5.4%. Unless noted, the call rests on the fitted dose curve; in most records, active means well fitted curve in the direction sought with a large enough effect; inconclusive means small, poorly fitted or top-dose-only effect, or another doubt; inactive means no such curve, though single readings can be large; an effect the other way counts as inactive or inconclusive.

SMILES | VP16 counter | RORg inh | Six1-Eya2 blk | p53 reactivation | CtBP-E1A inh
Cc1ccccc1NC(=O)CSc1nn2c(=O)c(C)nnc2s1 | 4% | ? | -84* | 1% | -92*
Cc1scc(C(=O)N/N=C/c2ccc(OC(C)C)cc2)c1C | -23% | -14% | -1 | 15% | -4
COc1ccccc1NC(=O)C1=C(C)Nc2nnnn2C1c1ccccc1OC (configuration not stated) | 0% | 0% | -4 | -11% | 5
C[C@@H]1/C(=N/O)CC2C[C@@H]1C2(C)C | -7% | -1% | . | . | .
Brc1cccc(Cn2c(-c3cncs3)nc3ccccc32)c1 | 8.9µM* | 8.9µM* | 1 | 2% | 2
COc1cc(-c2nnc(NC(=O)c3ccco3)o2)cc(OC)c1OC | . | . | -26 | -2% | -30
S=C(NCc1ccc2[nH]c3c(c2c1)CCCC3)Nc1ccccc1 | 10µM* | 1.8µM* | ? | 7% | -1
O=C(CN1CCCCC1)Nc1nnc(-c2ccccc2)s1 | 2% | 20%[10 µM] | 4 | 11% | 16
C/C(=N\NC(=O)c1cc(O)cc(O)c1)c1ccc(NC(=O)Cc2ccccc2)cc1 | 26% | ? | -89* | ? | -89*
CCN(Cc1cc(=O)[nH]c2ccccc12)C(=O)c1ccc(C)cc1 | 2% | 17% | 9 | 1% | .
COc1ccc(NC(=S)Nc2ccc(F)cc2)c(OC)c1 | . | . | 1 | . | -3
CC(C)Cn1c(-c2nn(C)cc2Cl)n[nH]c1=S | ? | 11µM* | -1 | 6% | 1
C/C(=N/NC(=O)CN1CCN(Cc2ccccc2Cl)CC1)c1ccncc1 | 2% | -25% | -5 | -12% | -12
CCOC(=O)N1C/C(=C\c2ccccc2)C(=O)/C(=C/c2ccccc2)C1 | ? | 18µM* | 3 | ? | .
Cc1c(C(=O)Nc2nccs2)oc2ccc(Br)cc12 | . | . | 14 | ? | 0
COc1ccc2nc(NC(=O)c3ccccc3C(=O)O)sc2c1 | -9% | -4% | -9 | 12% | 10
COc1ccc(N(CC(=O)N/N=C/c2ccccc2OC)S(=O)(=O)c2ccccc2)cc1 | -12% | -3% | 4 | -6% | -3
Cn1c(COc2ccccc2O)[n+](C)c2ccccc21 | -1% | 0% | 7 | -4% | .
Cc1ccc(-c2csc(=S)[nH]2)cc1 | ? | 7.1µM* | -3 | 2% | -5
COC(=O)[C@@]1(Cc2ccc(OC)cc2)[C@H]2c3cc(C(=O)N(C)C)n(CCF)c3C[C@H]2CN1C(=O)c1ccccc1 | 10% | -15% | . | . | .
COc1ccccc1NC(=O)c1cc2cc(Br)ccc2cc1O | 8.9µM* | ? | 3 | ? | .
CCOc1ccc(C(=O)O/N=C(\N)c2ccccn2)cc1 | 10µM* | 4.5µM* | 0 | -18% | .
O=C(/C=C/c1cccnc1)c1ccccc1O | ? | 18µM* | 0 | 2% | .
O=C(N/N=C/c1ccccc1)C(=O)N/N=C/c1ccccc1 | -5% | -37% | 4 | 4% | 2
CC(=O)OCC1OC(C#CCCc2ccccc2)C=CC1OC(C)=O (configuration not stated) | -2%[10 µM] | 17%[10 µM] | . | . | .
COc1ccccc1NC(=S)NNC(=O)c1ccc(Cl)cc1Cl | ? | 13µM* | -8 | ? | -9
COC(=O)c1ccc(C(NC(=O)OCc2ccccc2)/C(C)=C/[C@@H](C)C(=O)NCCO)cc1 (some centres not stated) | -2% | 38% | . | . | .
O=C(NCc1ccncc1)C1CCCN1S(=O)(=O)c1ccc(Cl)cc1 (configuration not stated) | -14% | 0.63µM* | 10 | -11% | 8
FC(F)(F)c1ccccc1NC(=S)N1CCCCCC1 | -7% | ? | 4 | -5% | 10
O=c1c2ccccc2nc2ccc(NCc3ccco3)nn12 | -12% | -8% | -69* | ? | -81*
